Reference: PubChem BioAssay (NCATS)
Values joined by “and” are separate entries in the source; they are usually repeats but may differ in a detail not shown here. Identical values can stand only once. A number with no mark means an inactive call. Results filed as inconclusive are left out. Entries that show only a call come without a potency. Active and inactive are the calls of the source. Unless noted, the call rests on the fitted dose curve; in most records, active means well fitted curve in the direction sought with a large enough effect; inconclusive means small, poorly fitted or top-dose-only effect, or another doubt; inactive means no such curve, though single readings can be large; an effect the other way counts as inactive or inconclusive.

Assays:
[1] = AP1 Signaling Pathway (AID 357; active means well fitted curve in either direction with a large enough effect, not every such curve was filed as active;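 further: ME-180 reporter cells stimulated with EGF at its EC50 level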); conditions: ME-180 AP-1-bla reporter, EGF-induced, beta-lactamase ratio, 5 h; at 7.69 µM (top of the series) unless noted
Summary of the method: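 AP-1-bla ME-180 cells, Opti-MEM + 0.5% dialyzed FBS, plated overnight 37 °C. Cpd titration + EC50 EGF, 5 h 37 °C. CCF4 2.5 h RT; ex 405, em 460/530 ratio → %activity, AC50.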

[2] = target: Cytochrome P450 1A2 (Homo sapiens) (UniProt P05177); assay: p450-cyp1a2 (AID 410; calls by dose curve; further: potency means the concentration at half of the fitted maximal effect)
Chain of Cytochrome P450 1A2 (Homo sapiens) (P05177 whole entry, looked up): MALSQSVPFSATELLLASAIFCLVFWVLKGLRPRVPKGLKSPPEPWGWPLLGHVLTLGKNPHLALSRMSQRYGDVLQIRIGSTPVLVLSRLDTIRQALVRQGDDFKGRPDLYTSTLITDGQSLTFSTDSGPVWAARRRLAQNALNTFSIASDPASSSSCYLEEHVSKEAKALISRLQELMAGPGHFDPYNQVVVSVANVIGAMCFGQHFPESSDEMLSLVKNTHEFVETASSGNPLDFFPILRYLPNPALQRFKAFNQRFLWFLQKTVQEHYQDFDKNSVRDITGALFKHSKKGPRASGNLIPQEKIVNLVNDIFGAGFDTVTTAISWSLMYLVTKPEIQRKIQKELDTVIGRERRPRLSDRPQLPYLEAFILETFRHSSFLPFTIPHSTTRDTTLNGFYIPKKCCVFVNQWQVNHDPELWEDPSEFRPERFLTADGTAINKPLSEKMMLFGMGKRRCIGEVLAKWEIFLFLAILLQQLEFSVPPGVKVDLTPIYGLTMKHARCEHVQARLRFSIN
Summary of the method: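 Read-out is luminescence from luciferin produced by CYP1A2 demethylation of Luciferin-ME (100uM, at Km). Detection reagent stopped the 60 min NADPH-dependent reaction; signals were normalized to 57 uM furafylline.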

[3] = NFAT Signaling Pathway (AID 444; active means well fitted curve in either direction with a large enough effect, not every such curve was filed as active;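 further: carbachol stimulus at about its EC50 of 1 µM final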); conditions: Jurkat NFAT-bla M1, carbachol, beta-lactamase ratio, 5 h; at 7.69 µM (top of the series) unless noted
Summary of the method: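 Read-out: CCF4 FRET ratio (460 nm/530 nm) after 1 h RT dye loading, used for %activity and AC50 from titration series. Cells: Jurkat NFAT-β-lactamase/M1 line, treated with compound plus 1 uM carbachol for 5 h, 37 °C.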

[4] = Stat Signaling Pathway (AID 446; active means well fitted curve in either direction with a large enough effect, not every such curve was filed as active;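 further: ME-180 cervical cancer cells given 40 pM IL-6 alongside compound; SIE-controlled beta-lactamase reporter measured as 460/530 nm FRET emission ratio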); conditions: ME-180 (cervical carcinoma) SIE beta-lactamase reporter, IL-6 stimulated, 5 h; at 7.69 µM (top of the series) unless noted
Summary of the method: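 FRET read-out (405 nm excitation, 460/530 nm emission) of a beta-lactamase reporter under a STAT-inducible element in ME-180 cervical carcinoma cells. Cells with compound receive 40 pM IL-6 for 5 h. Values are normalised to AC90 stimulation and AC90 JAK-inhibitor controls.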

[5] = target: Glucocorticoid receptor (Homo sapiens) (UniProt P04150); assay: GR-EFC Redistribution (AID 451; calls by dose curve; further: potency means the concentration at half of the fitted maximal effect); conditions: CHO-K1 GR-EFC translocation, beta-gal luminescence, 2 h
Summary of the method: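 Translocation of GR-ED fusion to nuclear EA restores b-gal, read by luminescence after 1 h room-temperature detection. Engineered CHO-K1 biosensor cells, 1,000/well, exposed 2 h at 37 C to titrations up to 46 uM final.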

[6] = target: Mitogen-activated protein kinase 10 (Mus musculus) (UniProt Q61831); assay: JNK3 AlphaScreen Assay (AID 530; active means well fitted curve in either direction with a large enough effect, not every such curve was filed as active;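 further: kinase came from lysate of stimulated human HepG2 cells; signal reports phosphorylation of biotinylated GST-cJun 1-79 at Ser73 with 10 µM ATP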)
Summary of the method: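 Kinase buffer: 20 mM Tris-HCl pH 7.6, 10 mM MgCl2, 1 mM DTT, 0.1 mM Na3VO4, 0.01% Tween-20; ATP 10 uM. Substrate biotin-GST-cJun(1-79), enzyme from activated HepG2 lysates. Detection by Ser73 phospho-antibody AlphaScreen.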

[7] = target: 3',5'-cyclic-AMP phosphodiesterase 4B (Homo sapiens) (UniProt Q07343); assay: qHTS Assay for Inhibitors of PDE-IV (AID 607; active means well fitted activation curve with a large enough effect in the main read-out, with a control signal flat, not every such curve was filed as active)
Chain of 3',5'-cyclic-AMP phosphodiesterase 4B (Homo sapiens) (Q07343 whole entry, looked up): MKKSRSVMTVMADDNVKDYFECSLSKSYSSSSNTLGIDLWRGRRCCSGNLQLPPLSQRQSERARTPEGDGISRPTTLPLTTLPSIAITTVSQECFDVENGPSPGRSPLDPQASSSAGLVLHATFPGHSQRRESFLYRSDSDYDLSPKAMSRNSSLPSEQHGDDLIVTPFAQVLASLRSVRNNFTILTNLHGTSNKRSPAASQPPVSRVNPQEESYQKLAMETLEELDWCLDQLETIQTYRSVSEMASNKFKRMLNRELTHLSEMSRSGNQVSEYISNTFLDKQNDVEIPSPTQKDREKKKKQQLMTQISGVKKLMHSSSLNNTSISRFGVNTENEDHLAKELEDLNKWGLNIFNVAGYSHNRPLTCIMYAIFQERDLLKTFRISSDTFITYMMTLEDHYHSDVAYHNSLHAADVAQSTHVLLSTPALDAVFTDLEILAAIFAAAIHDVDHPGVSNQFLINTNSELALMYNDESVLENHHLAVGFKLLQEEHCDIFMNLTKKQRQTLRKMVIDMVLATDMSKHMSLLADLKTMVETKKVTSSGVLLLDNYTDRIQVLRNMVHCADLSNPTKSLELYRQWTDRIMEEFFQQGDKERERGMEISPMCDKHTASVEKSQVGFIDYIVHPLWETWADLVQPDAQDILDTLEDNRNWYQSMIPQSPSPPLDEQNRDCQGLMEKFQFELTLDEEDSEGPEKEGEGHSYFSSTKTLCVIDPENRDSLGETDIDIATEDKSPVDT
Summary of the method: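 Cell-based read-out of cAMP via a modified cyclic nucleotide-gated channel and membrane potential dye (535/590 nm) in HEK293 cells expressing PDE4 endogenously. Compounds tested up to 22.9 uM final; 100 uM RO 20-1724 reference.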

[8] = target: Cytochrome P450 3A4 (Homo sapiens) (UniProt P08684); assay: qHTS Assay for Activators of Cytochrome P450 3A4 (AID 885); further: nearly all actives have a fitted effect of over 65% in size
Summary of the method: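 Luminescent readout of luciferin formed from 25 uM Luciferin-PPXE (KM level) by 20 nM CYP3A4 in 200 mM KPO4, with 60 min NADPH-driven reaction at room temperature after 10 min compound exposure. Ketoconazole (57 uM) defined 100% inhibition.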

[9] = target: Cytochrome P450 2D6 (Homo sapiens) (UniProt P10635); assay: qHTS Assay for Inhibitors and Substrates of Cytochrome P450 2D6 (AID 891);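 further: luciferin methyl ether substrate demethylated by CYP2D6 with NADPH regeneration; nearly all actives have a fitted effect of over 60% in size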
Chain of Cytochrome P450 2D6 (Homo sapiens) (P10635 whole entry, looked up): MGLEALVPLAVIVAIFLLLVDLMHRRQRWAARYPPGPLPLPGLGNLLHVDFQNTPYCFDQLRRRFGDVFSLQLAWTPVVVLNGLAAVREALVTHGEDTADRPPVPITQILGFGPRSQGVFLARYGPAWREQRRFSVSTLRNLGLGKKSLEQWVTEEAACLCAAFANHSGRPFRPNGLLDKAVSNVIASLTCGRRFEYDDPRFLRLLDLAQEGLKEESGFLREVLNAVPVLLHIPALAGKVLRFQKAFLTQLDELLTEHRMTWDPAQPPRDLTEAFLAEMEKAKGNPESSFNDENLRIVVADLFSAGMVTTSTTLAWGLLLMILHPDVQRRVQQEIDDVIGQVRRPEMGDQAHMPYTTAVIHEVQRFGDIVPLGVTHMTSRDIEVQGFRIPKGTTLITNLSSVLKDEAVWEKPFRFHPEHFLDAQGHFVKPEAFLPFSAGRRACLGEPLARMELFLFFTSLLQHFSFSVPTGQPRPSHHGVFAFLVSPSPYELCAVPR
Summary of the method: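 Luminescent read-out of luciferin formed by 5 nM human CYP2D6 demethylating 30 uM Luciferin-ME EGE (Km level) over 60 min at room temperature after NADPH regeneration addition. Data normalized to full inhibition by 1.43 uM quinidine.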

[10] = target: Cytochrome P450 2C19 (Homo sapiens) (UniProt P33261); assay: qHTS Assay for Inhibitors and Substrates of Cytochrome P450 2C19 (AID 899); further: nearly all actives have a fitted effect of over 60% in size
Chain of Cytochrome P450 2C19 (Homo sapiens) (P33261 whole entry, looked up): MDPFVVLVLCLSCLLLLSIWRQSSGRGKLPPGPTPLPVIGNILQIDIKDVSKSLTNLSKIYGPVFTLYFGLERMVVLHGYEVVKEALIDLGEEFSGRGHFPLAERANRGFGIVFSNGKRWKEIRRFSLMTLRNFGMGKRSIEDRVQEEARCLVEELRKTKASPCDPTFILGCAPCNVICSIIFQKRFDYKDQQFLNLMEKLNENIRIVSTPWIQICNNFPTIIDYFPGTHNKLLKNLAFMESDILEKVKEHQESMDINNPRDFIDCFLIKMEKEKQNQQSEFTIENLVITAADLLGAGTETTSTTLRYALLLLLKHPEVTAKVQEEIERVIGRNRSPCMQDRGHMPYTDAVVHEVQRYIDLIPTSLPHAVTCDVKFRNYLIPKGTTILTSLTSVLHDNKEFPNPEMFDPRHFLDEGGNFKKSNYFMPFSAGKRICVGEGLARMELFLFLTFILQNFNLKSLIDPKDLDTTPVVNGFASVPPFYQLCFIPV
Summary of the method: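 5nM enzyme + 10uM Luciferin-H EGE (=KM), 50mM KPO4; cpd pin-transferred, 10 min 37C; NADPH regen, 60 min 37C; stopped w/ luciferin detection reagent, 20 min; luminescence. Normalized to 57uM ketoconazole (AC100).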

[11] = qHTS Assay for Identification of Small Molecule Agonists for Thrombopoietin (TPO) Signaling Pathway (AID 917)
Summary of the method: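 First, Ba/F3 cells with human TPO receptor were held overnight without IL-3. Next, compounds and TPO (26 pM final) were added. After 24 hrs at 37 C, luciferase detection reagent was added and luminescence measured following 10 min at room temperature.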

[12] = target: Muscarinic acetylcholine receptor M1 (Rattus norvegicus) (UniProt P08482); assay: qHTS Assay for Antagonists of Acetylcholine Muscarinic M1 Receptor: Measurement of IP-One Response (AID 944); further: nearly all actives have a fitted effect of over 75% in size
Chain of Muscarinic acetylcholine receptor M1 (Rattus norvegicus) (P08482 whole entry, looked up): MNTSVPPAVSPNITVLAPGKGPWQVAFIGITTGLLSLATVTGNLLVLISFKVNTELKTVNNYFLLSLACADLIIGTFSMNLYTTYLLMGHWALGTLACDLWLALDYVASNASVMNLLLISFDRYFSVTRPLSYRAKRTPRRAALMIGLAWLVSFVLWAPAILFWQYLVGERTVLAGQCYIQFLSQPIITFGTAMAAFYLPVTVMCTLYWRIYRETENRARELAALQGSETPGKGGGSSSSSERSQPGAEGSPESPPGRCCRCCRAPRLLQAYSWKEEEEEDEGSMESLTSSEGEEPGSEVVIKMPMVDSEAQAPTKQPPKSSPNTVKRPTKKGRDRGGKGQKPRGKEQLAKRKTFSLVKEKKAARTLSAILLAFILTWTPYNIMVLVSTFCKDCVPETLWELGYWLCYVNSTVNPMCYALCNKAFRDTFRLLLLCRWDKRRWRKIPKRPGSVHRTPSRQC
Summary of the method: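 Antagonism was measured as loss of carbachol-driven (EC80) IP1 accumulation in CHO cells carrying rat M1, using a homogeneous IP-One TR-FRET kit read at 620 and 665 nm.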

[13] = target: Pyruvate kinase (Leishmania mexicana) (UniProt Q27686); assay: qHTS Validation Assay for Inhibitors of Leishmania Mexicana Pyruvate Kinase (AID 945)
Chain of Pyruvate kinase (Leishmania mexicana) (Q27686 2-499 E452W): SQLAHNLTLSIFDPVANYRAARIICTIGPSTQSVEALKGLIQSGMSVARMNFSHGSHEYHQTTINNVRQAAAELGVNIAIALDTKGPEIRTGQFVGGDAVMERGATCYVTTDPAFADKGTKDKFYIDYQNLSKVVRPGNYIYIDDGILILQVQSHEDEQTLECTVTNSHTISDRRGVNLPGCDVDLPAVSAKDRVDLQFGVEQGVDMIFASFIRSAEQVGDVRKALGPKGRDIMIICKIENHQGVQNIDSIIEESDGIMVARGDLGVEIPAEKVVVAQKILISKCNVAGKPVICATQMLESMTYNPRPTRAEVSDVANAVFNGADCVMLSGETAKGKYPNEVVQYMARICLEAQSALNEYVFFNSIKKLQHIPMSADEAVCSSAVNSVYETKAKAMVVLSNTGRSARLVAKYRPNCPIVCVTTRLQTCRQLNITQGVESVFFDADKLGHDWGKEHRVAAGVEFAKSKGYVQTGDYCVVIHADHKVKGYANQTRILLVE
Summary of the method: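 Eight-point qHTS titrations in triplicate, data normalized to DMSO neutral control. Reaction: 0.2 nM LmPYK E451W mutant, 0.5 mM PEP, 0.1 mM ADP, 7 mM MgCl2, pH 7.2, one hour at room temperature; luminescent ATP detection.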

[14] = target: Pyruvate kinase PKM (Homo sapiens) (UniProt P14618); assay: qHTS Assay for Activators of Human Muscle Pyruvate Kinase (AID 954; active means well fitted curve in the direction sought with a large enough effect, not every such curve was filed as active)
Chain of Pyruvate kinase PKM (Homo sapiens) (P14618 whole entry, looked up): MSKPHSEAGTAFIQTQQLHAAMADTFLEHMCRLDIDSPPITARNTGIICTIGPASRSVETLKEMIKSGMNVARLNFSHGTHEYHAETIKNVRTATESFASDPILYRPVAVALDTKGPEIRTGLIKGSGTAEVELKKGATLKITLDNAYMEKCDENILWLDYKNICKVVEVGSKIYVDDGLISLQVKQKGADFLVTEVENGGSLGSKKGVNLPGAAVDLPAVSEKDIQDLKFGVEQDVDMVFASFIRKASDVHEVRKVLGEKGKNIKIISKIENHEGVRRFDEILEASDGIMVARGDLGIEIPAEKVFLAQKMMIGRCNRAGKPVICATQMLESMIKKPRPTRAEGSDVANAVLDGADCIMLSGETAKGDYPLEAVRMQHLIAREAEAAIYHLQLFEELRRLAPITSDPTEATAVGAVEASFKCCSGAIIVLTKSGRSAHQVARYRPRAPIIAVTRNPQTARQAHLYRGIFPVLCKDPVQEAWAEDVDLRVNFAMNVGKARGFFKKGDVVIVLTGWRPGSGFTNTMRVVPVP
Summary of the method: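 ATP production by PKM2 detected via luciferase luminescence after 1 h room-temperature reaction (0.1 nM enzyme, PEP at Km 0.5 mM, ADP 0.1 mM, pH 7.2 imidazole buffer). Inhibition scaled to no-enzyme control; activation referenced to 0.3 nM enzyme wells.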

[15] = target: Alpha-galactosidase A (Homo sapiens) (UniProt P06280); assay: Counterscreen for Glucocerebrosidase Inhibitors: qHTS Assay for Human alpha-Galactosidase at pH 4.5 (AID 992)
Chain of Alpha-galactosidase A (Homo sapiens) (P06280 whole entry, looked up): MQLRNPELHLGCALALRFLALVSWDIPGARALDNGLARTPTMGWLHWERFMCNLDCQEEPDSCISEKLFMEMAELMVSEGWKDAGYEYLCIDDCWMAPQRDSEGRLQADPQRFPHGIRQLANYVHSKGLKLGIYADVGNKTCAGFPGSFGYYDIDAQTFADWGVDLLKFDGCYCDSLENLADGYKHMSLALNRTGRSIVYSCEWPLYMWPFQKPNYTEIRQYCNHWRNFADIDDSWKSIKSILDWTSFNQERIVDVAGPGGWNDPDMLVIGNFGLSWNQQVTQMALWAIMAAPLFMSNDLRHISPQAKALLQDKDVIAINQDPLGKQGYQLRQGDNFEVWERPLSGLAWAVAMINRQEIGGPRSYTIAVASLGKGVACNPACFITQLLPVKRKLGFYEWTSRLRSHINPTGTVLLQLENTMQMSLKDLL
Summary of the method: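 Fluorogenic 1536-well qHTS at pH 4.5 (citrate, Tween-20): 2 nM enzyme, 80 uM 4-MU-alpha-galactoside, 20 min room temperature, NaOH/glycine stop. Titration 0.7 nM to 77 uM, data normalized to no-enzyme and full-activity controls, Hill-fitted AC50.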

[16] = target: alpha-glucosidase (Oryza sativa, rice) (UniProt Q653V4); assay: Counterscreen for Glucocerebrosidase Inhibitors: qHTS Assay for Rice alpha-Glucosidase at pH 5.0 (AID 997)
Summary of the method: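 Endpoint fluorogenic assay at pH 5.0: compounds (0.7 nM to 77 uM) titrated against 4 nM rice enzyme and 400 uM 4-MU-alpha-glucoside for 20 min at room temperature; NaOH/glycine stop, read ex 365/em 440 nm, Hill-fitted AC50.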

[17] = target: Glucocorticoid receptor (Homo sapiens) (UniProt P04150); assay: GR-GFP Redistribution (AID 450;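 active means compounds whose dose series gives a full or clear partial fitted curve of increased nuclear translocation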; further: potency means the concentration at half of the fitted maximal effect); conditions: U2OS GR-GFP nuclear translocation, laser cytometry, 2 h
[18] = target: Guanine nucleotide-binding protein G(i) subunit alpha-1 (Homo sapiens) (UniProt P63096); assay: qHTS Assay for Inhibitors of RGS12 GoLoco Motif Activity (Green Fluorophore) (AID 879);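 further: negative values mean loss of peptide binding seen as reduced polarization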
Chain of Guanine nucleotide-binding protein G(i) subunit alpha-1 (Homo sapiens) (P63096 whole entry, looked up): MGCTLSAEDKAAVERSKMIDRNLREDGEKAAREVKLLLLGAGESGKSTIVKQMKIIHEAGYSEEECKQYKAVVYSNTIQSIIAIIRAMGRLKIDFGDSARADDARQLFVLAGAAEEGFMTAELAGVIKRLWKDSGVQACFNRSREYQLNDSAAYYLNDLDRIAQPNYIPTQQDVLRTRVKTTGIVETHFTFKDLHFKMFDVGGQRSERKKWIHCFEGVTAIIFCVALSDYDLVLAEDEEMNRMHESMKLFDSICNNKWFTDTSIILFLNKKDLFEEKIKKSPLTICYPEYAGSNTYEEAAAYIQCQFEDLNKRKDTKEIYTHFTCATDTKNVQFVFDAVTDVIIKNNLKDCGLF
Summary of the method: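 A drop in FITC polarization marked displacement of the FITC-tagged RGS12 GoLoco peptide (10 nM) from Gαi1 (50 nM). Compounds were incubated 10 min at room temperature in Tris pH 7.5 buffer containing 150 mM NaCl, 0.1 mM GDP and 0.05% NP40; unlabeled peptide titration served as control.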

[19] = target: Muscarinic acetylcholine receptor M1 (Rattus norvegicus) (UniProt P08482); assay: qHTS Assay for Antagonists of Acetylcholine Muscarinic M1 Receptor: Kinetic Measurement of Intracellular Calcium Response (AID 943);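 further: Fluo-4 calcium signal as peak divided by basal fluorescence over 4 min; nearly all actives have a fitted effect of over 75% in size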
Summary of the method: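 Quantitative HTS in CHO-M1 (rat receptor) cells: 10 min compound exposure ahead of 100 nM carbachol, Fluo-4 fluorescence followed 4 min, value expressed as peak-to-basal ratio.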

[20] = qHTS Assay for Identification of Small Molecule Antagonists for NFkB Signaling Pathway (AID 895; active means well fitted inhibition curve with a large enough effect in the signal ratio, with a control signal flat, not every such curve was filed as active; the % refers to the signal ratio)
Summary of the method: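 Beta-lactamase reporter read-out (460 and 530 nm emission ratio, 405 nm excitation, 2 hrs substrate loading RT) after 5 hr stimulation with 10 pM TNF alpha in compound-treated NFkB-bla ME-180 cells in low-serum medium.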

Row | Compound | activity change, negative = inhibition [1] | Potency [2] | activity change, negative = inhibition [3] | activity, negative = inhibition [4] | Potency [5] | Potency [6] | Potency [7] | Potency [8] | Potency [9] | Potency [10] | outcome [11] | Potency [12] | outcome [13] | outcome [14] | outcome [15] | Potency [16] | Potency [17] | outcome [18] | Potency [19] | Potency [20]
1 | CC1=C(C(=O)O)N2C(=O)[C@@H](NC(=O)[C@@H](N)C3=CCC=CC3)[C@@H]2SC1 | 0.806% [at 38 µM] | inactive | 1.78% [at 38 µM] | -5.32% [at 38 µM] | > 46 µM | inactive | inactive | inactive | inactive | inactive | inactive | inactive | inactive | inactive | inactive | inactive |  |  |  | 
2 | CCC[C@@H]1O[C@@H]2C[C@@H]3[C@@H]4CCC5=CC(=O)C=C[C@@]5(C)[C@H]4[C@H](O)C[C@@]3(C)[C@@]2(C(=O)CO)O1 | 8.13% [at 38 µM] | inactive | 9.04% [at 38 µM] | 6.66% [at 38 µM] |  | inactive | inactive |  | inactive |  |  |  |  |  |  |  |  |  |  | 
3 | CC[N+](C)(CC)CCN1C(=O)c2ccccc2S1(=O)=O | 7.73% | inactive | 6.78% | -3.07% | > 9.22 µM | inactive | inactive |  |  | inactive |  |  |  |  |  |  |  |  |  | 
4 | N[C@H](CS(=O)O)C(=O)O | 9.5% [at 38 µM] | inactive | 10.5% [at 38 µM] | 17.2% [at 38 µM] | > 46 µM |  | inactive |  | inactive |  |  |  |  |  |  |  | > 46 µM |  |  | 
5 | O=C(Nc1ccccc1)N1CCC2(CC1)CCN(C(=O)c1ccco1)CC2 | -11.7% | 10 µM (active) | -5.38% | 15.9% | > 46 µM | inactive | inactive |  |  |  |  |  |  |  |  |  |  |  |  | 
6 | CCCCC[C@H](CC(=O)NO)C(=O)N[C@@H](C(=O)N1CCC[C@H]1CO)C(C)C | 26.8% [at 38 µM] | inactive | 6.72% [at 38 µM] | 7.77% [at 38 µM] | > 46 µM |  | inactive | inactive |  | inactive |  | inactive | inactive | inactive | inactive | inactive |  | inactive | inactive | 
7 | CSc1nc(N)c2ncn([C@@H]3O[C@@H](COP(=O)(O)OP(=O)(O)O)[C@@H](O)[C@H]3O)c2n1 | 22.9% [at 38 µM] | inactive | 6.32% [at 38 µM] | 5.34% [at 38 µM] | > 46 µM |  | inactive |  |  |  | inactive | inactive | inactive | inactive | inactive | inactive | > 46 µM | inactive |  | inactive
8 | O=c1[nH]c(=O)n([C@H]2C[C@H](O)[C@H](CO)O2)cc1Br | 14.9% [at 38 µM] | inactive | 2.6% [at 38 µM] | 4.48% [at 38 µM] |  | inactive | inactive |  | inactive | inactive |  |  |  |  |  |  |  |  |  | 
9 | CC[C@@H]1CN2CCc3cc(OC)c(OC)cc3[C@H]2C[C@@H]1C[C@@H]1NCCc2cc(OC)c(OC)cc21 | -110% [at 38 µM] (active) | inactive | -112% [at 38 µM] (active) | -52.6% [at 38 µM] (active) | > 46 µM |  |  |  |  |  |  | inactive | inactive | inactive | inactive | inactive | > 46 µM |  |  | 
10 | C=C[C@H]1CN2CC[C@@H]1C[C@H]2[C@@H](O)c1ccnc2ccc(OC)cc12 | -5.24% [at 17.2 µM] | inactive | -13% [at 17.2 µM] | -9.97% [at 17.2 µM] |  | inactive |  |  |  |  |  |  |  |  |  |  |  |  |  | 
11 | C[C@@]12C=CC(=O)C=C1CC[C@@H]1C2=CC[C@]2(C)[C@@H]1CC[C@H]2C(=O)CN1CCN(c2cc(N3CCCC3)nc(N3CCCC3)n2)CC1 | 13.8% [at 38 µM] | 12.6 µM (active) | -21.1% [at 38 µM] | 9.08% [at 38 µM] | > 46 µM |  | inactive |  |  |  | inactive |  | inactive | inactive | inactive | inactive |  |  |  | 
12 | C=C[C@@]1(C)CC(=O)[C@@]2(O)[C@@]3(C)[C@H](O)CCC(C)(C)[C@@H]3[C@H](O)[C@H](OC(C)=O)[C@]2(C)O1 | -15.8% [at 38 µM] | inactive | 5.97% [at 38 µM] | 9.83% [at 38 µM] | > 46 µM |  |  |  | inactive |  | inactive | inactive | inactive | inactive | inactive | inactive | > 46 µM | inactive | inactive | 
13 | CCn1cc(C(=O)O)c(=O)c2ccc(Cc3ccccc3)nc21 | -7.45% [at 38 µM] | inactive | 2.79% [at 38 µM] | 8.13% [at 38 µM] | > 46 µM |  |  |  | inactive | inactive |  |  |  |  |  |  | > 46 µM |  |  | 
14 | O=C(O)[C@H]1C[C@H](C(=O)O)N1 | -0.354% [at 38 µM] and 2.92% [at 38 µM] | inactive | 3.19% [at 38 µM] and 0.467% [at 38 µM] | -10.2% [at 38 µM] | > 46 µM |  | inactive |  | inactive | inactive | inactive | inactive | inactive | inactive | inactive | inactive | > 46 µM |  | inactive | 
